# Source: the supplement of paper PMC10849652
# The full data set covers some 8,800 targets. This sample favours those with a hit. About 0.5% of all pairs of compound and target were hits. Unmarked numbers belong to inactive results.
# Legend:
# Experiment in all cases: log2 fold change, soluble protein after heating vs DMSO (PISA); higher = thermal stabilisation; K562 lysate, 10 uM; active = over 0.2 and 3.5 SD of the protein, either way, in both replicates (recomputed)
# lapatinib = compound: CS(=O)(=O)CCNCc1ccc(-c2ccc3ncnc(Nc4ccc(OCc5cccc(F)c5)c(Cl)c4)c3c2)o1 [lapatinib]
# Procedure, shortened: (§1)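 Values give the log-two fold change in thermal stability against solvent controls, from duplicates. Crude K562 extract at 1 mg/mL protein, made by dounce homogenisation in PBS pH 7.4 with 1 mM MgCl2, was treated with 10 μM compound for 30 min. After 3 min heating across 48°C-58°C, aliquots were pooled, adjusted to 0.5% NP-40 at 4°C and centrifuged at 21,000xg for 90 min. The supernatant was measured by TMTpro 16plex LC-MS/MS with channel sums equalised.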
# pictilisib = compound: CS(=O)(=O)N1CCN(Cc2cc3nc(-c4cccc5[nH]ncc45)nc(N4CCOCC4)c3s2)CC1 [pictilisib]
# Procedure, shortened: as §1
# crizotinib = compound: C[C@@H](Oc1cc(-c2cnn(C3CCNCC3)c2)cnc1N)c1c(Cl)ccc(F)c1Cl [crizotinib]
# Procedure, shortened: as §1
# [1] = compound: C[C@H](C1=CC=C(C=C1)C(=O)NC2=C3C=CNC3=NC=C2)N
# Procedure, shortened: as §1
# duvelisib = compound: C[C@H](Nc1ncnc2nc[nH]c12)c1cc2cccc(Cl)c2c(=O)n1-c1ccccc1 [duvelisib]
# Procedure, shortened: as §1
# gandotinib = compound: Cc1cc(Nc2cc(CN3CCOCC3)c3nc(C)c(Cc4ccc(Cl)cc4F)n3n2)n[nH]1 [gandotinib]
# Procedure, shortened: as §1
# tozasertib = compound: Cc1cc(Nc2cc(N3CCN(C)CC3)nc(Sc3ccc(NC(=O)C4CC4)cc3)n2)n[nH]1 [tozasertib]
# Procedure, shortened: as §1
# doramapimod = compound: Cc1ccc(-n2nc(C(C)(C)C)cc2NC(=O)Nc2ccc(OCCN3CCOCC3)c3ccccc23)cc1 [doramapimod]
# Procedure, shortened: as §1
# bafetinib = compound: Cc1ccc(NC(=O)c2ccc(CN3CC[C@H](N(C)C)C3)c(C(F)(F)F)c2)cc1Nc1nccc(-c2cncnc2)n1 [bafetinib]
# Procedure, shortened: as §1
# [2] = compound: Cc1cccc(CC(=O)N2CCc3c2ccc(-c2cn(C)c4ncnc(N)c24)c3F)n1
# Procedure, shortened: as §1
# nilotinib = compound: Cc1cn(-c2cc(NC(=O)c3ccc(C)c(Nc4nccc(-c5cccnc5)n4)c3)cc(C(F)(F)F)c2)cn1 [nilotinib]
# Procedure, shortened: as §1
# [3] = compound: Cc1nc(Nc2n[nH]c3c2CN(C(=O)N[C@H](CN(C)C)c2ccccc2)C3(C)C)c2sccc2n1
# Procedure, shortened: as §1
# dasatinib = compound: Cc1nc(Nc2ncc(C(=O)Nc3c(C)cccc3Cl)s2)cc(N2CCN(CCO)CC2)n1 [dasatinib]
# Procedure, shortened: as §1
# [4] = compound: Cc1ncc(-c2ccnc(Nc3ccc(S(C)(=O)=O)cc3)n2)n1C(C)C
# Procedure, shortened: as §1
# [5] = compound: Cn1cc(-c2ccc3c(c2)CCN3C(=O)Cc2cccc(C(F)(F)F)c2)c2c(N)ncnc21
# Procedure, shortened: as §1
# quisinostat = compound: Cn1cc(CNCC2CCN(c3ncc(C(=O)NO)cn3)CC2)c2ccccc21 [quisinostat]
# Procedure, shortened: as §1
# tipifarnib = compound: Cn1cncc1[C@@](N)(c1ccc(Cl)cc1)c1ccc2c(c1)c(-c1cccc(Cl)c1)cc(=O)n2C [tipifarnib]
# Procedure, shortened: as §1
# [6] = compound: NC(=O)Nc1cc(-c2cccc(F)c2)sc1C(=O)N[C@H]1CCCNC1
# Procedure, shortened: as §1
# [7] = compound: NC(=O)c1cnc(N[C@@H]2CCCC[C@@H]2N)nc1Nc1cccc(-n2nccn2)c1
# Procedure, shortened: as §1
# [8] = compound: NC1(c2ccc(-c3nc4ccn5c(=O)[nH]nc5c4cc3-c3ccccc3)cc2)CCC1
# Procedure, shortened: as §1
# Sequence of UniProt Q96IZ6 (Q96IZ6 whole entry, looked up): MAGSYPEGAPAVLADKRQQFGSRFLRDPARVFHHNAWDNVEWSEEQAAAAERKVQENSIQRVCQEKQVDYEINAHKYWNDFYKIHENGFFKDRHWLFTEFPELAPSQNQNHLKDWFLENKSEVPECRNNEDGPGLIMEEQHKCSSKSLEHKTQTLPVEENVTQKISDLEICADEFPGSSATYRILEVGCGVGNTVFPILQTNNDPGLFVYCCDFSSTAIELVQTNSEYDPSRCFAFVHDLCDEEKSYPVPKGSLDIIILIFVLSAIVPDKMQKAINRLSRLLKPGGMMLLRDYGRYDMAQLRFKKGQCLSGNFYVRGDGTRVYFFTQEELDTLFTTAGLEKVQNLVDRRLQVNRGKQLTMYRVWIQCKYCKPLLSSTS
# Sequence of UniProt Q9Y2X0 (Q9Y2X0 whole entry, looked up): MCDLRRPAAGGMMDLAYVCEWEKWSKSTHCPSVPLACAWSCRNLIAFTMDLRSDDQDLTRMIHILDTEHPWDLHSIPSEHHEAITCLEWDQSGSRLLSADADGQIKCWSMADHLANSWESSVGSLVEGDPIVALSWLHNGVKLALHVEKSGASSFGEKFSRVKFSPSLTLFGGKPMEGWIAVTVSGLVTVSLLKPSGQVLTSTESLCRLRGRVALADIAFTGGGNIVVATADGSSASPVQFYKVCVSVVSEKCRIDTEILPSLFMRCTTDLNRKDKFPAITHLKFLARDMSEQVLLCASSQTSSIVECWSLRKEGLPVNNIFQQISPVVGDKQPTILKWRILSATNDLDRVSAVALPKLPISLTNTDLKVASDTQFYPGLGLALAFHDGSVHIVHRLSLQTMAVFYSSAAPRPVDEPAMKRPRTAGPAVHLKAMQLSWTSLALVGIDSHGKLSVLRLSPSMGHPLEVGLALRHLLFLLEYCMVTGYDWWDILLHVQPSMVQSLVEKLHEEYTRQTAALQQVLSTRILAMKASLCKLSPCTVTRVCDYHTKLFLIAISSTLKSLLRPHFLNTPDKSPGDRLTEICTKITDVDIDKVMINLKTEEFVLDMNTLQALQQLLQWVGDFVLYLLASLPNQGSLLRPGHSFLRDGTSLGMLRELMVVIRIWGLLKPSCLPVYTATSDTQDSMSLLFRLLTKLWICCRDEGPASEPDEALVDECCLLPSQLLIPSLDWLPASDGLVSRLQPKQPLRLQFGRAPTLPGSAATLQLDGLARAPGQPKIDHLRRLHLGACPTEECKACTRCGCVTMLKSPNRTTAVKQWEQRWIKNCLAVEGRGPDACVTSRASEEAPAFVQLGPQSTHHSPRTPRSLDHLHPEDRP
# Sequence of UniProt Q8IYU8 (Q8IYU8 whole entry, looked up): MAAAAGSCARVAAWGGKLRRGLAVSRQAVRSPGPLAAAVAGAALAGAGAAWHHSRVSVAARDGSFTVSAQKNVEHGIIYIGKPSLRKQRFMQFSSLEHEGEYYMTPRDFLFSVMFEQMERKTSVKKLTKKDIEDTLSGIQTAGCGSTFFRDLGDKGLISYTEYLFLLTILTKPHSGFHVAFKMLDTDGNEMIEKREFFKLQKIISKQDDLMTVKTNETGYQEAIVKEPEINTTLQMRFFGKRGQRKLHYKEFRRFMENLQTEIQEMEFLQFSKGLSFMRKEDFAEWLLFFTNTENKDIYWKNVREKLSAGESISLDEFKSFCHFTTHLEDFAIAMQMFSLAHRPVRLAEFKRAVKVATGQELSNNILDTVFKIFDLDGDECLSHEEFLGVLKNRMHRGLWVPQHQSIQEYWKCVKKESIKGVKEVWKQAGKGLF
# Sequence of UniProt P36507 (P36507 whole entry, looked up): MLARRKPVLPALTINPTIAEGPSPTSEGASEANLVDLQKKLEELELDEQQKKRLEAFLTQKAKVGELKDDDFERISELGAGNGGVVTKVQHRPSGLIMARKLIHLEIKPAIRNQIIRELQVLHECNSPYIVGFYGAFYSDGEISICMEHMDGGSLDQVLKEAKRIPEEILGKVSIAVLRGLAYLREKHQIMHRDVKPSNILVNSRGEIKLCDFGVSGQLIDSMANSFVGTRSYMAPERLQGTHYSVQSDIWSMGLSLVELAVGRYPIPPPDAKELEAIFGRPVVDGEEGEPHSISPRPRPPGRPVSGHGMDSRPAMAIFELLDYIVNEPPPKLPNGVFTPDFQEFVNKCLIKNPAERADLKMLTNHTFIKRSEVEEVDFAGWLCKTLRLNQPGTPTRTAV
# Sequence of UniProt P40692 (P40692 whole entry, looked up): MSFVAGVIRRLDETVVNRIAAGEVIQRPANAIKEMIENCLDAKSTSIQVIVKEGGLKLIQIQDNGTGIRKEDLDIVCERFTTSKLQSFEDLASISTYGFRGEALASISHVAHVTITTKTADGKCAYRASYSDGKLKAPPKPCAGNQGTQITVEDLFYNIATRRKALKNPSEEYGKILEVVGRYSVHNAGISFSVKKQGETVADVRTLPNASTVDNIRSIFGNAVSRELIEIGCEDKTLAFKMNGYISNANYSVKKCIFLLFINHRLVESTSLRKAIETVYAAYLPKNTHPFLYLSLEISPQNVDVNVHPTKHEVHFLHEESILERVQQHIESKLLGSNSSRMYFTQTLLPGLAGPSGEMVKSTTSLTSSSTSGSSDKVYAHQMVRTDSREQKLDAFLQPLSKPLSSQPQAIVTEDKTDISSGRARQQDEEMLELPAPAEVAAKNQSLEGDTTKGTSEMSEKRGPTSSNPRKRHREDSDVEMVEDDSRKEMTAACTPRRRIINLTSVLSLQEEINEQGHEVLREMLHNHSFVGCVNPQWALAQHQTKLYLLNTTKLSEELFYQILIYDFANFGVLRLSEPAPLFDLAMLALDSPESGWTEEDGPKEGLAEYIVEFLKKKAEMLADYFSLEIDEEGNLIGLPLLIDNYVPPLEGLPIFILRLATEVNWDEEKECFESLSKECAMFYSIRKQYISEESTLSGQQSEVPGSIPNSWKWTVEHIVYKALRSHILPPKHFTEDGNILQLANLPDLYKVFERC
# Sequence of UniProt Q71F56 (Q71F56 whole entry, looked up): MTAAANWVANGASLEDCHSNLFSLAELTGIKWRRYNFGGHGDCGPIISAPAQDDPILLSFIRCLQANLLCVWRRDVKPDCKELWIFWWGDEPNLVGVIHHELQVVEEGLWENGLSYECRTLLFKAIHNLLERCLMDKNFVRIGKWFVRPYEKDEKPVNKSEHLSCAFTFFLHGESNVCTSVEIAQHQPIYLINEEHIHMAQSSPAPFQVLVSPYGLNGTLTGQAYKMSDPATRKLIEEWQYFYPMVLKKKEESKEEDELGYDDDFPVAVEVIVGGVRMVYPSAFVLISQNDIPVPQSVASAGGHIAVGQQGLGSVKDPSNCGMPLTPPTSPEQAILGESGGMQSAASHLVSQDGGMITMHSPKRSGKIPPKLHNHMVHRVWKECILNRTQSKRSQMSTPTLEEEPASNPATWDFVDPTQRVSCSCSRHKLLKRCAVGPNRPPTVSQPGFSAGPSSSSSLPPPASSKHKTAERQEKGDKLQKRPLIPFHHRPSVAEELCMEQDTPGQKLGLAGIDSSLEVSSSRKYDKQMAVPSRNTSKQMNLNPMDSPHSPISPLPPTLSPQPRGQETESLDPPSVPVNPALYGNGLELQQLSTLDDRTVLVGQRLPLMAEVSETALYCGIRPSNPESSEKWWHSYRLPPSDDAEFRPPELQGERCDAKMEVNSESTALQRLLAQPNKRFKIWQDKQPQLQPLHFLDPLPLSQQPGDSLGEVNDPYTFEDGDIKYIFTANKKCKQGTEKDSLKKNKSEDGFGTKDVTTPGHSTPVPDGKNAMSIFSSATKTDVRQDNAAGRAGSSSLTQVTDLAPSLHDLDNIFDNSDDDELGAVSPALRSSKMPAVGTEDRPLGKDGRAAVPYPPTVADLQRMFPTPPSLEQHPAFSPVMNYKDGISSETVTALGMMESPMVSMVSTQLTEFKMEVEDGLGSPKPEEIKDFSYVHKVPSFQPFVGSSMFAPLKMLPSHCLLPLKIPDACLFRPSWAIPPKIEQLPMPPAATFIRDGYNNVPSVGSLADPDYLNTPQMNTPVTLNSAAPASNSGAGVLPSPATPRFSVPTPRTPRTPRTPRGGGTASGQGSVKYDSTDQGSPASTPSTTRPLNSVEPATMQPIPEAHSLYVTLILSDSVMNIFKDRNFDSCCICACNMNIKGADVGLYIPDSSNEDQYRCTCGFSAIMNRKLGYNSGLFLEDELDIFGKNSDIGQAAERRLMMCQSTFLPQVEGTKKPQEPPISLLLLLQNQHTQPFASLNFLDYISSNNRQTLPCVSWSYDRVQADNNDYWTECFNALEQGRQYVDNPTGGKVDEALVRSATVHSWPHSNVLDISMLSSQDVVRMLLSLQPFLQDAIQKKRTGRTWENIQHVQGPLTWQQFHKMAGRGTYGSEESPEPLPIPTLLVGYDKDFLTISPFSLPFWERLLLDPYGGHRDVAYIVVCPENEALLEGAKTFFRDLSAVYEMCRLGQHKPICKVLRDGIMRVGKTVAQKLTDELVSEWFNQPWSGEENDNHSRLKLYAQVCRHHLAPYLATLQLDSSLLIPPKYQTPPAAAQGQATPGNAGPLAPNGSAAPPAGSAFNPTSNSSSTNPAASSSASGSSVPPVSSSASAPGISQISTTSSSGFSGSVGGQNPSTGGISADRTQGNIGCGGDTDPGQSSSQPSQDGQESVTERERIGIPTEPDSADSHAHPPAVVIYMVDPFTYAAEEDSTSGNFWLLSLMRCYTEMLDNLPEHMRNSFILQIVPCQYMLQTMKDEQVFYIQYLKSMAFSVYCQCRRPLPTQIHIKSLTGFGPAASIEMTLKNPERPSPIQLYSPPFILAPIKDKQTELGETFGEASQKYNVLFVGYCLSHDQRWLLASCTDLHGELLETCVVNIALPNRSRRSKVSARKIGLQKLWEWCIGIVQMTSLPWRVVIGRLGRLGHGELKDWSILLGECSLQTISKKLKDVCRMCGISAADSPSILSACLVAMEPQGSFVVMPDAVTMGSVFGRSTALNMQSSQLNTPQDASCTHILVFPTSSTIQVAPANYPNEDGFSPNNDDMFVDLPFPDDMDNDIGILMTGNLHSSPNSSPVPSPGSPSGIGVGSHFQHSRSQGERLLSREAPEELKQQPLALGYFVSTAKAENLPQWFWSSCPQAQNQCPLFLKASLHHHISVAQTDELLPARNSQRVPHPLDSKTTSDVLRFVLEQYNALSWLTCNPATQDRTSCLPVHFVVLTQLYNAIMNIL
Target,log2 fold change (lapatinib),log2 fold change (pictilisib),log2 fold change (crizotinib),log2 fold change [1],log2 fold change (duvelisib),log2 fold change (gandotinib),log2 fold change (tozasertib),log2 fold change (doramapimod),log2 fold change (bafetinib),log2 fold change [2],log2 fold change (nilotinib),log2 fold change [3],log2 fold change (dasatinib),log2 fold change [4],log2 fold change [5],log2 fold change (quisinostat),log2 fold change (tipifarnib),log2 fold change [6],log2 fold change [7],log2 fold change [8]
MLH1 (UniProt P40692),-0.006,0.001,-0.085,-0.035,0.016,-0.04,-0.043,0.013,-0.063,0.038,0,0.014,-0.007,0.03,0.031,-0.043,0.005,0.061,0.067,-0.046
MORC2 (UniProt Q9Y6X9),0.016,0.015,-0.012,-0.049,0.04,-0.032,0.008,0.012,-0.032,0.043,-0.012,-0.02,-0.046,0.006,0.051,-0.05,0.024,0.049,0.028,-0.001
METTL2A (UniProt Q96IZ6),-0.001,-0.049,-0.026,0.056,0.052,-0.065,0.029,0.035,-0.017,-0.065,-0.012,0.022,0.044,-0.014,0.03,-0.042,0.01,0.057,-0.029,0.005
MICU2 (UniProt Q8IYU8),-0.057,0.036,-0.043,0.026,0.015,-0.264 (active),0.083,0.029,-0.056,0.029,-0.052,0.02,-0.026,0.048,-0.015,-0.03,-0.043,0.07,0.105,-0.009
KIF21A isoform 5 (UniProt Q7Z4S6),-0.014,-0.018,-0.021,0.157,-0.032,-0.077,0.005,0.019,-0.019,-0.062,0.011,0.036,0.001,0,0.001,-0.011,-0.048,0.048,-0.009,-0.028
MRPL15 (UniProt Q9P015),-0.021,0.036,-0.045,-0.421 (active),-0.013,0.134,0,0.079,-0.063,0.241,0.011,-0.034,0.004,-0.028,-0.008,-0.022,0.012,0.005,0.012,-0.181
MAP2K2 (UniProt P36507),-0.048,0.015,0.039,0.207,0.012,-0.065,0.282,-0.058,-0.063,-0.015,-0.03,0.205,0.445 (active),0.065,-0.031,0,-0.006,0.495 (active),0.033,-0.002
KPNA2 (UniProt P52292),-0.016,0.024,-0.063,-0.001,0.011,-0.066,0.017,0.003,-0.028,0.05,-0.051,-0.002,-0.041,0.018,0.039,-0.01,-0.023,0.026,0.039,-0.05
KIF22 (UniProt Q14807),-0.149,-0.07,-0.29,-0.201,-0.02,0.238,-0.043,-0.009,-0.068,0.33,0.041,-0.021,-0.023,-0.029,-0.055,-0.451 (active),-0.015,0.081,-0.023,-0.171
LIMS1 isoform 3 (UniProt P48059),0.002,-0.019,0.103,-0.045,-0.023,0.008,-0.02,-0.068,-0.035,0.038,0.076,0.035,0.017,0.104,0.018,0.255 (active),0.002,-0.065,-0.007,0.001
LAGE3 (UniProt Q14657),0.002,-0.032,-0.014,0.04,-0.12,-0.013,0.043,0.009,0.084,0.013,-0.065,0.186,0.006,-0.055,0.021,-0.03,0.1,0.013,0.017,0.084
MGST1 (UniProt P10620),-0.047,0.018,0.003,0.22 (active),0.013,-0.025,-0.011,-0.041,-0.032,-0.016,0.033,-0.002,-0.012,-0.017,0.014,-0.029,0.02,0.085,-0.007,-0.012
MAPK6 (UniProt Q16659),-0.038,-0.021,0.025,0.075,-0.008,-0.042,-0.024,-0.006,-0.028,-0.045,-0.065,0.085,0.032,0.05,0.039,-0.003,-0.081,0.055,0.017,-0.028
MED13L (UniProt Q71F56),0.034,-0.072,-0.039,-0.047,-0.083,-0.005,-0.019,0.026,-0.061,0.035,0.06,-0.056,0.017,0.032,0.045,-0.055,-0.012,0.069,0.014,0.015
LRRC40 (UniProt Q9H9A6),-0.004,-0.012,-0.007,0.015,-0.025,-0.088,0.014,0.009,-0.028,-0.032,-0.008,-0.01,-0.012,-0.035,0.017,0.032,-0.032,0.004,0.004,0.029
MED16 (UniProt Q9Y2X0),-0.014,-0.154,0.03,0.167,-0.027,-0.261 (active),0.012,0.021,0.051,-0.065,-0.019,0.01,-0.026,0.023,-0.016,-0.01,0.008,-0.013,0.023,-0.047
